An excerpt weighted towards active compounds, which were near 8% of everything screened.
MCF10A rereplic = A quantitative high throughput screen for small molecules that induce DNA re-replication in MCF 10a normal breast cells; MCF 10A DNA re-replication, Hoechst nuclear intensity, 48 h; Potency, µM (top dose mostly 46.1 µM), for the others: top-dose activity, positive = re-replication, actives largely listed as activators; 350,000 tested, 2.9% active; AID 624296, 2012; note: % of control where 0% means no effect; nearly all actives have a fitted effect of over 50% in size
HT1080NT lethal = qHTS for induction of synthetic lethality in tumor cells producing 2HG: qHTS for the HT-1080-NT fibrosarcoma cell line | 360,000 tested, 1.6% active | HT-1080-NT fibrosarcoma viability, CellTiter-Glo ATP luminescence, 48 h | Potency, µM (highest dose often 46.1 µM), for the others: top-dose activity, negative = less viability, most hits filed as cytotoxic | AID 686970, 2013;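 note: NT is the 2HG producing partner of a matched IDH1 knockdown line; 0% = DMSO-treated cells and -100% = media-only wells without cells; nearly all actives have a fitted effect of over 55% in size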
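Luminescent CellTiter-Glo readout after 48 hours of compound exposure at 37 degrees C defined viability of HT-1080-NT cells. Activity was normalized to DMSO wells and cell-free media wells; concentration-response curves were fitted and assigned curve classes.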
KB-V1 cytotox = qHTS assay for MDR1-selective chemotherapeutics: Primary screen using the drug-selected MDR subline cells KB-V1; KB-V1 MDR cells viability, CellTiter-Glo, 72 h; Potency, µM (doses to about 46.1 µM), hits mostly cytotoxic; 400,000 tested, 3.4% active; AID 1347076, 2019; note: % is set by controls: 0 for no effect and ±100 for the full control effect; nearly all actives have a fitted effect of over 60% in size
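KB-V1 cells (P-gp-expressing MDR subline of KB-3-1) in phenol-red-free DMEM with 10% FBS were exposed to library compounds over a concentration series for 72 h at 37 degrees C. Viability read by CellTiter-Glo luminescence; concentration-effect curves fitted after normalization.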
KB-3-1 cytotox = qHTS assay for MDR1-selective chemotherapeutics: Primary screen using the parental adenocarcinoma cell KB-3-1 | KB-3-1 viability, CellTiter-Glo ATP luminescence, 72 h | Potency, µM (top dose mostly 46.1 µM), most hits filed as cytotoxic | 400,000 tested, 1.4% active; note: % is set by controls: 0 for no effect and ±100 for the full control effect; nearly all actives have a fitted effect of over 60% in size
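Screening of KB-3-1 cells (DMEM, 10% FBS, phenol-red free) ran from lowest to highest compound concentration; after 72 h at 37 °C viability was read luminescently and curves fitted.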
HT1080 IDH1KD tx = qHTS for induction of synthetic lethality in tumor cells producing 2HG: qHTS for the HT-1080-IDH1KD cell line | HT-1080 IDH1 knockdown viability, ATP luminescence, 48 h | Potency, µM (highest dose often 46.1 µM), for inactives: top-dose activity, negative = toxicity, most hits filed as cytotoxic | 360,000 tested, 2% active | AID 686971, 2013;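 note: 0% = DMSO wells and -100% = cell-free medium wells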
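Assay cells: HT-1080 with IDH1 knockdown, 750 per well, RPMI/5% FBS. Exposure: 48 h at 37 °C following 2 h pre-incubation. Read: CellTiter-Glo luminescence; fitted concentration-response, curve class assigned.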
SW480 rereplic = A quantitative high throughput screen for small molecules that induce DNA re-replication in SW480 colon adenocarcinoma cells; Potency, µM (series often up to 46.1 µM), inactives show at the highest dose re-replication activation, actives largely listed as activators; SW480 DNA re-replication, Hoechst DNA content imaging, 48 h; 340,000 tested, 1.8% active; note: % of control where 0% means no effect; nearly all actives have a fitted effect of over 55% in size
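Treated cells incubate 48 hr (37 C, 5% CO2), are stained 40 min with Hoechst, and nuclear fluorescence is enumerated; a rise in nuclei with high DNA signal marks re-replication.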
* marks the source's active call; other numbers are inactive results; i = inactive; ? = inconclusive; / = no result given; [ ] = remark or other dose. Calls come from the whole dose curve; as a rule, active = well fitted curve in the direction sought with a large enough effect; inconclusive = small, poorly fitted or top-dose-only effect, or another doubt; inactive = no such curve, though single readings can be large; an effect the other way counts as inactive or inconclusive. Potency is the fitted concentration of half-maximal effect.

SMILES | MCF10A rereplic | HT1080NT lethal | KB-V1 cytotox | KB-3-1 cytotox | HT1080 IDH1KD tx | SW480 rereplic
CCC(C)Nc1nc(N)c([N+](=O)[O-])c(Nc2ccccc2OC)n1 (stereo not drawn) | ? | ? | ? | i | 21µM* | -45%
Cc1ccc(NS(=O)(=O)c2ccc(OCC(=O)Nc3cccc([N+](=O)[O-])c3)c(C)c2)cc1 | ? | ? | i | i | 13µM* | 14%
c1ccc(-c2ccc(OCCCNC3CCCC3)cc2)cc1 | 6.5µM* | 15µM* | i | ? | 18µM* | ?
COc1ccc(O)c(/C=N/NC(=O)CCC(=O)Nc2ccc(C)cc2)c1 | 7% | -6% | i | i | -11% | ?
Cc1ccc(C)c(-c2nnc(NC(=O)c3ccc([N+](=O)[O-])o3)o2)c1 | ? | ? | i | ? | ? | ?
CCN(c1ccccc1)S(=O)(=O)c1ccc(Cl)c(NC(=O)COC(=O)C2CC2C)c1 (stereo not drawn) | -2% | -1% | i | i | -7% | 8%
N#CSCC(=O)c1cccc2ccccc12 | 18µM* | ? | i | ? | ? | ?
N=C1N(c2ccccc2)C(=S)C(=Nc2ccccc2)N1c1ccccc1 | 18µM* | 2% | i | i | ? | ?
COc1ccc2c(c1)CCc1c(C(=O)Nc3ccc(F)c(Cl)c3)noc1-2 | / | / | ? | i | / | /
CCCNC(=O)C(=O)NCC(c1ccc2c(c1)OCO2)N1CCOCC1 (stereo not drawn) | / | / | i | i | / | /
CCCOC(=O)CSC1=C(C#N)C(c2ccccc2OCC)C(C#N)C(=O)N1 (stereo not drawn) | 3% | -14% | i | i | -8% | -3%
Cn1nc(-c2ccc(C(=O)Nc3ccc(OC(F)(F)F)cc3)cc2)c2ccccc2c1=O | / | / | i | ? | / | /
O=C(CSc1nnc(-c2ccccn2)n1Cc1ccco1)c1ccc(Cl)cc1 | 2% | 0% | 9.2µM* | i | -11% | 5%
CCN(CC)CCn1c(=S)[nH]c2cc(Cl)ccc2c1=O | ? | 18µM* | i | i | ? | 16%
CCc1ccc(N(CC)C(=O)c2cc3c(=O)oc4ccc(C)cc4c3s2)cc1 | / | / | ? | i | / | /
COc1cc(OC)c(NC(=O)CC(c2cccs2)N2Cc3ccccc3C2=O)cc1Cl (stereo not drawn) | / | / | i | i | / | /
COc1cccc2cc(C(=O)OC(C)C(=O)c3ccc(C)cc3)c(=O)oc12 (stereo not drawn) | 4% | 19% | i | i | 12% | 0%
Cc1cc(=O)[nH]c2nc(N)ccc12 | / | / | i | ? | / | /
Cc1ccc([C@H]2C[C@@H](n3cc(-c4ccc(F)cc4)nn3)[C@H](O)CN2C(=O)C2CCCCC2)cc1 | / | 1% | 9.2µM* | ? | -3% | /
CC(NCC(O)c1ccc([N+](=O)[O-])cc1)C12CC3CC(CC(C3)C1)C2 (stereo not drawn) | 17% | 18µM* | i | i | 23µM* | 2%
Cc1cccc(C(=O)NC(=S)Nc2ccc(Cc3ccncc3)cc2)c1 | ? | ? | i | ? | ? | 12%
Cc1ccc(NC(=O)C(=O)Nc2ccc(C)cn2)nc1 | -8% | ? | i | i | 4% | -13%
O=C(Nc1cccnc1)c1cc(-c2ccccc2)on1 | 13% | -3% | i | i | -16% | 8%
Cc1ccc(O)c(CP(=O)(c2ccccc2)c2ccccc2)c1 | 8% | 3% | ? | i | 4% | 4%
Cc1ccc(-c2cc([C@H]3[C@@H]4C=CCC[C@@]4(C)C(=O)N3Cc3ccccc3)ccc2F)cc1 | 5% | -17% | i | ? | ? | ?
COc1ccccc1Cn1c(=O)c2ccccc2n2c(Sc3ncnc4sccc34)nnc12 | 18µM* | ? | ? | ? | ? | 21µM*
O=C(NCCN1CCOCC1)c1cc(-c2cccs2)on1 | -6% | ? | 16µM* | i | ? | -4%

Screening data (PubChem BioAssay)
